Screening data from PubChem BioAssay.
KCNQ2 pot: enhances the rat KCNQ2 potassium channel; O88943; CHO-K1 KCNQ2, FluxOR thallium flux fluorescence; stronger effect = higher value; B-score at 10 µM; 0.54% of 310,000 active;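 active means fluorescence ratio B-score at least 3 SD of library B-scores, with initial fluorescence B-score within 3 of them, cut at about 5.3 in these data; same plate scores as AID 2156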;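 further: B-score of peak minus minimum over baseline fluorescence ratio after K+ and Tl+ stimulus; positive B-score means potentiation of KCNQ2 with more thallium influx and brighter signal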
Target sequence (O88943 whole entry, looked up): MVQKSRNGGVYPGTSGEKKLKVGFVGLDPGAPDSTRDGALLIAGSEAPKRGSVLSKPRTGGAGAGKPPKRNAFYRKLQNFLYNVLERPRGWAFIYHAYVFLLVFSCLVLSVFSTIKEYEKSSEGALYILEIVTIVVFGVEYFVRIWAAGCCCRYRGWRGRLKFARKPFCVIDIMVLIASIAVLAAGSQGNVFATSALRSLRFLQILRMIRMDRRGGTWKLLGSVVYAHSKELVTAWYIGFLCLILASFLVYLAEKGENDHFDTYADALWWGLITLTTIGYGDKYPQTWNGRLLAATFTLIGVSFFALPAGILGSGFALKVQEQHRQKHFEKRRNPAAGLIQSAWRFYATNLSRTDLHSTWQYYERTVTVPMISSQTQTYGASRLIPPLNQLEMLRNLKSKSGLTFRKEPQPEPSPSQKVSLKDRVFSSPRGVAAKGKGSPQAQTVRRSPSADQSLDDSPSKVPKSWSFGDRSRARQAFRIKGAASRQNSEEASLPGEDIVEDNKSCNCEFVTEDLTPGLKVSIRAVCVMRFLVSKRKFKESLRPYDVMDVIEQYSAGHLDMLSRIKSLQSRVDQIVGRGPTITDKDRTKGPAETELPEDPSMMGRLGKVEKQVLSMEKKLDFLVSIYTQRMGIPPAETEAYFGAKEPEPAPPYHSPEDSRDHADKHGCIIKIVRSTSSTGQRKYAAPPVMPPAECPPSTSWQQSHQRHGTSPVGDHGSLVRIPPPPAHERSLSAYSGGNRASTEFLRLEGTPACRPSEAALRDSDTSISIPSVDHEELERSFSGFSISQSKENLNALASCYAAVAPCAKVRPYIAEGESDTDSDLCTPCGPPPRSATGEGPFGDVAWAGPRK
KCNQ2 block: KCNQ2 (rat) channel inhibition | B-score at 10 µM | 1.1% of 310,000 active | O88943 | CHO-K1 KCNQ2, FluxOR thallium flux, 20 min; stronger effect = lower value;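 active means fluorescence ratio B-score at most minus 3 library SDs, with starting brightness B-score within 2 library SDs, cut at about -5.5 in these data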
Starred values were filed as active, the others as inactive. A selection: hits, their analogues and other compounds. The true share with any hit is near 1.6%.

O=C(NC(=S)N1CCN(Cc2ccc3c(c2)OCO3)CC1)c1ccc(Cl)cc1 was read as KCNQ2 pot 8.9* and KCNQ2 block inactive.
O=[N+]([O-])c1cc(S(=O)(=O)C(F)(F)F)ccc1NCC1CCCO1 (centres undefined) was read as KCNQ2 pot 2 and KCNQ2 block inactive.
Screening Cc1ccc(-n2nc3c(=O)n(CCCC(=O)NCCN4CCN(C)CC4)nc(C)c3c2C)cc1 returned KCNQ2 block inactive.
Screening Cc1ccc(S(=O)(=O)N2CCN(Cc3ccccc3C(F)(F)F)CC2)cc1 returned KCNQ2 pot -6 and KCNQ2 block -6*.
For CCCC1c2ccc(C)n2CCN1C(=O)Nc1ccccc1Cl (centres undefined) the results were KCNQ2 pot -7.2 and KCNQ2 block -7.2*.
`O=C(Oc1ccc(Br)cc1C(=O)/C=C/c1ccccc1F)c1ccco1` gave KCNQ2 pot -7.2 and KCNQ2 block -7.2*.
`Cc1cccc2c1-c1sc(C(=O)N3CCCCC3)cc1CO2` gave KCNQ2 block inactive.
Screening O=c1c2ccccc2nc(SCc2ccccc2)n1Cc1ccco1 returned KCNQ2 pot 0.28 and KCNQ2 block inactive.
For Clc1ccc(-c2csc(N3CCC(c4ccccc4)C3)n2)cc1 (centres undefined) the results were KCNQ2 block inactive.
`COc1cc(C(C[N+](=O)[O-])c2c(N)n(C)c(=O)n(C)c2=O)ccc1O` (centres undefined) gave KCNQ2 block inactive.
`COc1cccc(C(=O)NC2CC3CCCC(C2)N3S(=O)(=O)c2ccccc2)c1` (centres undefined) gave KCNQ2 block inactive.
`CC(C)CNC(=O)c1nc(-c2ccccc2)n(-c2ccccc2)n1` gave KCNQ2 block inactive.
Cc1cc(C)cc(OCC(=O)OC(C)C(=O)Nc2ccc(Cl)cn2)c1 (centres undefined) was read as KCNQ2 block inactive.
Screening CCOC(=O)c1cc(-c2ccco2)nc2c1c(C)nn2-c1ccccc1 returned KCNQ2 pot -6 and KCNQ2 block -6*.
O=C(NCc1ccc(F)cc1)Nc1ccc(Cl)cc1 was read as KCNQ2 pot 1.4 and KCNQ2 block inactive.
`CCc1cccc(CC)c1NC(=O)COC(=O)C1(C)CC1(Cl)Cl` (centres undefined) gave KCNQ2 pot 4 and KCNQ2 block inactive.
For Cc1cc(C)cc(N(CC(=O)N2CCN(c3ccccc3)CC2)S(=O)(=O)c2c(C)noc2C)c1 the results were KCNQ2 pot -6.5 and KCNQ2 block -6.5*.
`COc1ccccc1NC(=O)CSc1nc2n[nH]c(C)c2c(=N)n1-c1ccccc1Cl` gave KCNQ2 block inactive.
For CCOc1ccc(N(CC(=O)N2CCc3ccccc32)S(=O)(=O)c2c(C)noc2C)cc1 the results were KCNQ2 block inactive.
CCCCNC(=O)c1onc(CSc2cc(C)cc(C)c2)c1C(=O)NCCCC was read as KCNQ2 pot -5.6 and KCNQ2 block -5.6*.
`Cc1cccc(C(=O)Nc2ccc(C(=O)Nc3ccc(O)cc3)cc2)c1` gave KCNQ2 pot 0.68 and KCNQ2 block inactive.
Screening O=C(NC(=S)N1CCc2ccccc21)c1ccccc1Br returned KCNQ2 pot 14* and KCNQ2 block inactive.
NCC(O)CN1CCN(Cc2ccccc2)CC1 (centres undefined) was read as KCNQ2 pot 0.16 and KCNQ2 block inactive.
Screening COC(=O)c1ccccc1NC(=O)c1ccc(COc2cc(C)cc(C)c2)o1 returned KCNQ2 pot -6.4 and KCNQ2 block -6.4*.
For COc1ccccc1OCC(=O)N(Cc1nc(-c2ccccc2)no1)C(C)C the results were KCNQ2 pot 0.76 and KCNQ2 block inactive.
COC(=O)Cc1ccc(N(Cc2ccccc2F)S(=O)(=O)c2ccc(Cl)cc2)cc1 was read as KCNQ2 pot -8.2 and KCNQ2 block -8.2*.
COc1ccc(Cn2ccnc2SCC(=O)Nc2ccccc2OC)cc1 was read as KCNQ2 pot -6.1 and KCNQ2 block -6.1*.
CCCc1cc(C(=O)Nc2cc(OC)c(Cl)cc2OC)no1 was read as KCNQ2 pot 0.12 and KCNQ2 block inactive.
`NNC(=O)C1SCCN1S(=O)(=O)c1ccc(Cl)cc1` (centres undefined) gave KCNQ2 block inactive.
Screening O=C(c1ccc(CS(=O)c2ccccc2Cl)o1)N1CCN(c2ccccc2)CC1 (centres undefined) returned KCNQ2 block inactive.
Screening CCOC(=O)CSc1nnc(-c2ccco2)n1-c1ccccc1 returned KCNQ2 block inactive.
COC(=O)CSc1ccccc1C(=O)OC was read as KCNQ2 block inactive.
Screening CC12CCC(=O)N1C(C(=O)Nc1cc(C(F)(F)F)ccc1N1CCOCC1)CS2 (centres undefined) returned KCNQ2 block inactive.
Screening Cc1ccc(NC(=O)c2ccc3c(c2)N(CC(=O)N2CCCCC2)C(=O)C(C)(C)O3)cc1 returned KCNQ2 pot -7.9 and KCNQ2 block -7.9*.
Cc1ccc(S(=O)(=O)c2ccc([N+](=O)[O-])cn2)cc1 was read as KCNQ2 pot -6 and KCNQ2 block -6*.
`CCOC(=O)N1CCN(CCC(=O)c2ccc(OC)cc2)CC1` gave KCNQ2 block inactive.
`NC(=S)NC(=O)/C=C/c1ccccc1` gave KCNQ2 pot 0.12 and KCNQ2 block inactive.
Cc1ccccc1CNC(=O)C1CCN(c2nnc(N3CCCC3=O)s2)CC1 was read as KCNQ2 block inactive.
`Cc1ccc(C)c(N2CCN(c3ncccc3[N+](=O)[O-])CC2)c1` gave KCNQ2 pot -6.6 and KCNQ2 block -6.6*.
For COc1ccc(-c2csc(NC(=O)C3CSC4(C)CCC(=O)N34)n2)c(OC)c1 (centres undefined) the results were KCNQ2 pot 1 and KCNQ2 block inactive.
Screening C/C(=C\C(=S)Nc1ccccc1)Nc1ccc2ccccc2c1 returned KCNQ2 pot -6.3 and KCNQ2 block -6.3*.
`COc1ccc(C2CC(c3ccccc3)n3nc(NC(=O)c4cccs4)nc3N2)cc1` (centres undefined) gave KCNQ2 pot -5.6 and KCNQ2 block -5.6*.
For CC1CCCCC12NC(=O)N(CC(=O)NC1CCCc3ccccc31)C2=O (centres undefined) the results were KCNQ2 block inactive.
O=C1C[C@@H](c2ccccc2)Oc2cc(O)cc(O)c21 was read as KCNQ2 pot 0.64 and KCNQ2 block inactive.
Screening CCOc1ccc(NC(=O)CCS(=O)(=O)c2ccc(C)cc2)cc1 returned KCNQ2 block inactive.
`CCOc1ccc(OCC)c(NC(=O)CN2CCN(c3cccc(C)c3)CC2)c1` gave KCNQ2 pot 1.9 and KCNQ2 block inactive.
Screening Cc1cc(C(=O)N2CCCC(C(=O)c3cccc(C(F)(F)F)c3)C2)nc(C)n1 (centres undefined) returned KCNQ2 pot 1.7 and KCNQ2 block inactive.
C=CCOC(=O)C1=C(C)N=C2SCCC(=O)N2C1c1ccc(OC(=O)c2ccco2)cc1 (centres undefined) was read as KCNQ2 block inactive.
For Cc1cc(S(=O)(=O)c2ccc([N+](=O)[O-])cn2)ccc1Br the results were KCNQ2 block inactive.
CC(=O)NC(CC(=O)N(C)Cc1cccc(Cl)c1Cl)c1ccccc1 (centres undefined) was read as KCNQ2 block inactive.
`COc1ccccc1/C=C/C(=O)NC(=S)NCC1CCCO1` (centres undefined) gave KCNQ2 pot -7.1 and KCNQ2 block -7.1*.
